# Among all 410,000 compounds or so, about 18,000 (4.4%) were called active. About 7% were inconclusive and are not listed. The sample holds actives, similar compounds and a random draw of the others, so the mix is not that of the screen. A number with no mark means an inactive call. No stated cut-off is given here; in the data, active means activity change below about -60%; inconclusive means no clear call, values can overlap the other calls; inactive means above about -39%.
# Experiment: qHTS Assay for inhibitors of the human cytomegalovirus (HCMV)
# Settings: HFF cells, HCMV-luciferase reporter, 72 h; at 57.5 µM; hits give low values
# Procedure, shortened: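 Luciferase read-out from HCMV-luciferase-infected HFFs (MOI 1 PFU/cell) 72 h post infection at 37C; compounds added after 16 h cell attachment; activity normalized between buffer-only basal and Salinomycin (10uM) inhibitor controls.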
# On the % scale 0 is the no-effect control and ±100 the full control effect.
row,SMILES,"activity change, negative = inhibition"
1,O=C(Nc1cccn(Cc2ccccc2Cl)c1=O)NC1CCCCC1,-37.7%
2,Cc1ccn(C(CC(=O)c2ccc(Br)cc2)C(=O)O)n1 (centres undefined),18.9%
3,O=C(NCc1nnnn1-c1ccc(Cl)cc1)c1ccc2c(c1)OCO2,21%
4,O=C(CC1(O)C(=O)N(CN2CCOCC2)c2ccccc21)c1ccccc1 (centres undefined),23.8%
5,COc1cc(Nc2nc(-c3ccc(OC)c(OC)c3)nc3ccccc23)cc(OC)c1,-33.1%
6,O=C(Cc1ccc(NC(=O)C2CCCN(C(=O)C3CCCCC3)C2)cc1)Nc1cccc(C(=O)N2CCCCC2)c1 (centres undefined),1.06%
7,Cn1c(=O)c2c(-c3ccccc3Br)n(Cc3ccccc3)cc2n(C)c1=O,-17.1%
8,CCOC(=O)c1cccc(NC(=O)C2CCN(c3ncnc4c3nc3n4CCCCC3)CC2)c1,4.29%
9,COc1ccccc1Cc1c(-c2ccc(Cl)cc2)nc2c3ccccc3ccn12,22.4%
10,Cc1nc(-c2nnc(SCC(=O)Nc3cc(C(F)(F)F)cc(C(F)(F)F)c3)n2C)cs1,18.5%
11,S=C(NCC1CCCO1)N1CCN(c2ccc(Cl)c(Cl)c2)CC1 (centres undefined),-86.4% (active)
12,COc1ccc(CNc2nc(-c3ccc(Cl)cc3)cc(C(F)(F)F)n2)cc1,-7.09%
13,CC(=O)c1ccc(S(=O)(=O)N2CCN(c3nc4c(C)c(C)ccc4cc3C#N)CC2)cc1,-87.3% (active)
14,CC(=O)c1cccc(NC(=O)c2nc(-c3ccccc3)n(-c3cccc(C)c3)n2)c1,-18.5%
15,CN1CCN(C(CNC(=O)c2ccccc2F)c2ccc3c(c2)OCO3)CC1 (centres undefined),12.6%
16,CC1=C(C(=O)OCc2ccc(C)cc2)C(c2c(Cl)cccc2Cl)CC(=O)N1 (centres undefined),-18.7%
17,Cc1oc2ncnc(N3CCCCC3)c2c1C(=O)N1CCN(c2cccc(Cl)c2)CC1,2.67%
18,CC(Oc1ccc(Cl)cc1)C(=O)Nc1ncccn1 (centres undefined),-1.17%
19,Cc1n[nH]c(=O)nc1N/N=C/c1cccs1,11.4%
20,O=C(NC1CCCCC1)C1CC(=O)N(CCc2ccccc2)C1 (centres undefined),-109% (active)
21,COc1ccc(C(=O)Nc2cccc(C(=O)OCc3cc(=O)n4c5c(sc4n3)CCCC5)c2)cc1,-36%
22,COCCn1c(C)cc(C(=O)COC(=O)CNC(=O)c2ccco2)c1C,0%
23,COc1ccc(Cl)cc1-n1c(CCC(=O)O)ccc1-c1ccc(C)cc1,10.6%

row,SMILES,"activity change, negative = inhibition"
1,CCOc1cc(-c2noc(CCCC(=O)NC3CCCCC3)n2)ccc1OC,-89.7% (active)
2,CSc1ccccc1NC(=O)CCS(=O)(=O)c1nc(-c2cccs2)cc(C(F)(F)F)n1,3.11%
3,CC(C)c1ccc(CN2C(=O)C(n3ccc4ccccc43)c3cccc(F)c32)cc1 (centres undefined),-19.8%
4,COc1cccc2cc(C(=O)NCc3ccc(C)cc3)c(=N)oc12,-3.52%
5,COc1ccc(-c2cc(C(=O)Nc3sc4c(c3C(N)=O)CCCC4)no2)cc1,21.3%
6,CCNC(=O)C1CCCN(C(=O)c2ccc(OC)cc2OC)CC1 (centres undefined),-11.4%
7,COc1ccc(NS(=O)(=O)c2cc(NC(=O)CC(=O)c3ccc([N+](=O)[O-])cc3)ccc2C)cc1,-28.9%
8,COC(=O)/C(=C\Nc1ccccc1)NC(=O)c1ccc(Cl)cc1Cl,-5.36%
9,CCCc1cc(=O)[nH]c(SCC(=O)N2C(C)CCCC2C)n1 (centres undefined),24.9%
10,Cc1ccccc1CNC(=O)CCCn1nc(C)c2sc3ccccc3c2c1=O,14.7%
11,Cc1nc2ccccc2nc1N/N=C/c1ccc(O)cc1O,-86.2% (active)
12,CSc1ncnc2sc(C)c(C)c12,-17.9%
13,COc1ccc(NC(=O)CN2CCCN(Cc3ccccc3)S2(=O)=O)cc1,0%
14,COC(=O)c1cc(NC(=O)c2nn(C)c(=O)c3ccccc23)cc(C(=O)OC)c1,-10.5%
15,O=C(Nc1ccc(Cl)cc1)c1csc(C(O)c2cccc(C(F)(F)F)c2)n1 (centres undefined),-20.2%
16,C[C@@H]1CN([C@@H](C)CO)C(=O)CCCn2nncc2CO[C@H]1CN(C)C(=O)Nc1ccc(C(F)(F)F)cc1,8.54%
17,COc1cc(OC)cc(C(=O)Nc2c(C(=O)Nc3ccc(F)cc3)oc3ccccc23)c1,-7.35%
18,COc1ccc(Nc2ncc3c(n2)CCN(C(=O)OC(C)(C)C)C3)cc1,12.2%
19,Cc1cccc(NC(=S)N2CCC(C(=O)c3ccc(F)cc3)CC2)c1,15%
20,O=C(/C=C/c1c(F)cccc1Cl)Nc1nn[nH]n1,-8.32%
21,COc1ccc(OC)c(-n2nnc3c(sc4nc(C)c(Br)c(C)c43)c2=O)c1,-8.62%
22,Cc1ccc(C(=O)Nc2ccc3[nH]c(=O)c(=O)[nH]c3c2)cc1,-0.693%
23,CCOC(=O)c1cccc(NC(=O)C2CCCN(S(=O)(=O)c3cnc[nH]3)C2)c1 (centres undefined),-78.2% (active)

row,SMILES,"activity change, negative = inhibition"
1,Cc1cc(S(=O)(=O)N2CCOCC2)ccc1OCC(=O)Nc1cccc(C(F)(F)F)c1,-13.9%
2,Cc1ccc2c(c1)N(CC(=O)N1CCCC(C)C1)C(=O)CO2 (centres undefined),-22.2%
3,O=C(Nn1c(-c2ccc(Cl)cc2)nc2ccccc2c1=O)c1cccnc1Cl,-11.2%
4,CCOC(=O)c1cnc2ccc(F)cc2c1Nc1ccc2c(c1)OCCO2,-76.3% (active)
5,Cc1ccc(C)c(NC(=O)c2ccc3nccnc3c2)c1,-67% (active)
6,CCc1c(C)nc2c(OC)cccc2c1Cl,-75.4% (active)
7,Fc1ccccc1-c1noc2nc(OCc3ccc(OC(F)F)cc3)ccc12,7.83%
8,CCOc1ccccc1NC(=O)Cn1c(=O)n(-c2cccc(C)c2)c(=O)c2c1c1cc(OC)ccc1n2C,19.1%
9,CNc1cncc(-c2cccc(C(=O)N3CCOCC3)c2)n1,16.3%
10,Oc1c(C(c2ccc(F)cc2)N2CCN(Cc3ccccc3)CC2)sc2nc(-c3ccco3)nn12 (centres undefined),-3%
11,Cc1cc(Cl)c(S(=O)(=O)Nc2ccc3c(c2)OCCO3)cc1OCC(N)=O,-65.5% (active)
12,CCC(=O)N1CCc2cc(Br)cc(S(=O)(=O)CCC(=O)N3CCN(c4ccc(F)cc4)CC3)c21,25.8%
13,C/C(CC(=O)NC(C)(C)C)=N\NC(=O)c1ccco1,16.9%
14,COc1ccc(S(=O)(=O)N2CCOCC2)cc1NC(=O)CSc1nnc(NC2CC2)s1,18.1%
15,CN(C)S(=O)(=O)c1ccc(C(=O)N(Cc2cccnc2)c2nc3c(F)cc(F)cc3s2)cc1,0%
16,O=C(C1CCC(Cn2c(=O)c3sccc3n(Cc3ccccc3F)c2=O)CC1)N1CCCCC1 (centres undefined),3.01%
17,COc1ccc2c(c1)CCc1c(C(=O)Nc3cc(C)ccc3O)noc1-2,-8.9%
18,CSc1ccc(CCNC(=O)c2cnn(-c3ccccc3)c2-n2cccc2)cc1,-13.5%
19,O=c1ccc2c(-c3ccccc3S(=O)(=O)O)c3ccc(O)c(O)c3oc-2c1O,-91.7% (active)
20,O=c1c2ccccc2nc(-c2ccccc2)n1-c1ccccn1,-62.3% (active)
21,O=c1oc2ccccc2cc1-c1cn(-c2ccccc2)c(=S)[nH]1,-86.5% (active)
22,O=C(NCc1ccccc1Cl)C1=Cc2cc(Br)ccc2OC1,-3.65%
23,COc1ccc(-c2nc(CN3CCC(C(=O)NCc4ccccc4)CC3)c(C)o2)cc1OC,1.58%

row,SMILES,"activity change, negative = inhibition"
1,CC(C)(C)NC(=O)/C(=C/c1cccnc1)NC(=O)c1ccco1,-61.3% (active)
2,Cc1ccc(O)c(NC(=O)c2cc(-c3ccc(F)cc3)no2)c1,-17.5%
3,CC(C)C(c1nnnn1Cc1ccccc1)N1CCC(C(N)=O)CC1 (centres undefined),55.3%
4,S=C(NCCC1=CCCCC1)Nc1ccccc1,-67% (active)
5,CC(OC(=O)c1c(F)cccc1F)C(=O)NCCC1=CCCCC1 (centres undefined),20.1%
6,CCc1ccc(C(=O)CC2(O)C(=O)N(CCc3ccccc3)c3ccc(Br)cc32)cc1 (centres undefined),-104% (active)
7,CN1CCC[C@@H]1CCO[C@](C)(c1ccccc1)c1ccc(Cl)cc1,-62.4% (active)
8,CC(C)C[C@H]1CN([C@@H](Cc2ccccc2)CN2CCC[C@@H]2CN2C(=O)C(=O)NC[C@@H]2Cc2ccc(O)cc2)C(=O)C(=O)N1CCc1ccccc1,-26.7%
9,CCn1cc(C(=O)N2CCN(c3cc(C)ccc3C)CC2)c(=O)c2cc(S(=O)(=O)N(C)C3CCCCC3)ccc21,10.1%
10,Cc1ccc(CCN2CC(C(=O)NCCc3ccccc3)CC2=O)cc1 (centres undefined),-5.82%
11,CCCc1nn2c(=O)cc(COC(=O)c3ccc(NC(=O)COc4ccc(F)cc4)cc3)nc2s1,-24.2%
12,CCOC(=O)c1c(S(=O)(=O)NCC(=O)Nc2ccc(Cl)c(C(F)(F)F)c2)c(C)n(C)c1C,-27.1%
13,COc1ccc(CCNc2ncnc3onc(-c4ccc(Cl)cc4)c23)c(OC)c1,0.256%
14,COc1cccc(CNC(=O)C2CCCN(c3ncnc4c3nc3n4CCCCC3)C2)c1 (centres undefined),-15.7%
15,Cc1cccc(N2CCN(S(=O)(=O)c3ccc4[nH]c5c(c4c3)CCCCC5)CC2)c1C,16.6%
16,COc1cc(OC)cc(-c2nc3nc(C)c(CCC(=O)Nc4ccc(C)cc4)c(C)n3n2)c1,22.9%
17,COc1ccc(CCNc2ncnc3c2cnn3-c2ccc(C)cc2)cc1,-8.18%
18,CCc1ccccc1N1C(=O)CN(S(=O)(=O)CC)CC1(C)C(=O)NC1CCCCC1 (centres undefined),0%
19,O=c1c2ccccc2c(-c2ccccc2)nn1-c1ccccn1,-24.2%
20,CC1CCCN1CCC(C(N)=O)(c1ccccc1)c1ccccc1 (centres undefined),-15%

# Reference: PubChem BioAssay AID1259415 (National Center for Advancing Translational Sciences (NCATS), 2018)
